# Results filed as inconclusive are left out. Calls of active or inactive are those of the source. Unless noted, cut-off not given; nearly all actives show AC50 up to about 30 µM.
# Assays:
# [1] = viability loss in pontine glioma line – cell-based, SU-DIPG-XIII, MIPE4.0, CellTiter-Glo, qHTS, dose response (AID 1347061; cut-off not given, nearly all actives have AC50 up to about 37 µM;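 further: cells exposed to compound for 48 hours before readout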); settings: CellTiter-Glo ATP luminescence
# [2] = viability loss in pontine glioma line – cell-based, JHH-DIPG-1, MIPE4.0, CellTiter-Glo, qHTS, dose response (AID 1347062; cut-off not given, nearly all actives have AC50 up to about 27 µM;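 on AC50: cells exposed to compound for two days before readout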); settings: JHH-DIPG-1 viability, CellTiter-Glo ATP luminescence
# [3] = viability loss in pontine glioma line – cell-based, SU-DIPG-IV, MIPE4.0, CellTiter-Glo, qHTS, dose response (AID 1347063); settings: CellTiter-Glo ATP luminescence;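 further: compound exposure lasted 48 hours before the viability readout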
# [4] = viability loss in pontine glioma line – cell-based, SU-DIPG-XIII, MIPE5.0, CellTiter-Glo, qHTS, dose response (AID 1347064; cut-off not given, nearly all actives have AC50 up to about 23 µM); settings: CellTiter-Glo ATP luminescence
# [5] = viability loss in pontine glioma line – cell-based, SU-DIPG-XXV, MIPE5.0, CellTiter-Glo, qHTS, dose response (AID 1347065; cut-off not given, nearly all actives have AC50 up to about 26 µM;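 further: cells exposed to compound for 48 hours before ATP readout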); settings: CellTiter-Glo ATP luminescence
# [6] = growth inhibition of DIPG cells – cell-based, MIPE4.0 library, CellTiter-Glo luminescence, qHTS (AID 1347066); settings: SU-DIPG-VI viability, CellTiter-Glo ATP luminescence;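 further: cells exposed to compound for 48 hours before readout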
# [7] = JHH-DIPG-1 glioma cell viability, MIPE5.0 library, CellTiter-Glo luminescence, qHTS (AID 1347067; cut-off not given, nearly all actives have AC50 up to about 26 µM;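 further: cells exposed to compound for 48 hours before readout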); settings: JHH-DIPG-1 glioma viability, CellTiter-Glo ATP luminescence
# [8] = growth inhibition of DIPG cells – cell-based, MIPE5.0 library, qHTS (AID 1347068; cut-off not given, nearly all actives have IC50 up to about 30 µM); settings: SU-DIPG-XXV viability
# [9] = viability loss with induced miR-34 in A549 – imaging, A549 dox-inducible miR-34, nuclei and caspase counts, primary screen (AID 1347080;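 active means compounds whose cell count with miR-34 switched on is under 0.7 times the count with it off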); settings: A549 miR-34 inducible, Hoechst nuclei count, 48 h
# [10] = MELAS cybrid and Rieske KO viability enhancers – cell-based, MELAS cybrids, Rieske KO mouse fibroblasts, CellTiter-Glo, primary screen (AID 1508586;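 active means mean z-score across replicates of 1.96 or higher in either the MELAS or the Rieske mutant cell line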;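 further: z relative to plate mean and SD of compound and empty wells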); settings: low glucose
compound,measurement,setting,value
CN1C(=O)C[C@H](C(=O)N[C@@H](Cc2cnc[nH]2)C(=O)N2CCC[C@H]2C(N)=O)NC1=O,outcome,[1],inactive
CCOC(=O)N1CCN(/[N+]([O-])=N/Oc2ccc([N+](=O)[O-])cc2C#N)CC1,outcome,[1],inactive
same,AC50,[2],1.32 µM (active)
CO[C@H]1C(=O)[C@]2(C)[C@@H](OC)C[C@H]3OC[C@@]3(OC(C)=O)[C@H]2[C@H](OC(=O)c2ccccc2)[C@]2(O)C[C@H](OC(=O)[C@H](O)[C@@H](NC(=O)OC(C)(C)C)c3ccccc3)C(C)=C1C2(C)C,outcome,[1],inactive
same,outcome,[2],inactive
same,outcome,[3],inactive
same,outcome,[4],inactive
same,AC50,[5],1.86 nM (active)
same,outcome,[6],inactive
same,outcome,[7],inactive
CNC(=O)c1ccc(-c2cnc3ncc(Cc4ccc5ncccc5c4)n3n2)cc1F,outcome,[1],inactive
same,outcome,[2],inactive
same,outcome,[3],inactive
same,outcome,[4],inactive
same,outcome,[5],inactive
same,outcome,[6],inactive
same,outcome,[8],inactive
CCN(c1cc(-c2ccc(CN3CCOCC3)cc2)cc(C(=O)NCc2c(C)cc(C)[nH]c2=O)c1C)C1CCOCC1,outcome,[8],inactive
same,fold change,"[9]; stronger effect = lower value, cell number ratio, induced over uninduced",0.946 (inactive)
same,fold change,[9]; measured here: relative caspase fold change +Dox/-Dox,0.487
same,cell count,"[9]; measured here: total cells with miR-34 induction, stronger effect = lower value",7910
same,cell count,[9]; measured here: total cells without miR-34 induction,8360
same,z-score,"[10]; MELAS cybrid survival, CellTiter-Glo 48 h, stronger effect = higher value",-0.348 (inactive)
same,z-score,"[10]; Rieske KO mouse fibroblast survival, CellTiter-Glo 72 h",-0.95

# From PubChem BioAssay
